Assay results taken from PubChem BioAssay AID1159580 (chemical genetic matrix, 2015).
Several values for one entry are separate records, joined by “and”; a condition that tells them apart may be missing. Equal entries are not always repeated. Screen size: about 5,500 compounds; about 2,000 (36%) were called active. Another 18% or so got no clear call; they are omitted. Rule as the data show it: active = normalized growth mostly below about 0.91 (no sharp cut-off); inconclusive = no clear call, values can overlap the other calls; inactive = mostly above about 0.92. Some of the results follow.

Assay: chemical genetic growth profiling, strain panel (AID 1159580);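 also: tested at 20 µM; growth read once vehicle control cultures reached saturation at 30 °C; 1 = growth at the plate median or of vehicle wells; lower values mean less growth of the strain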
Details: S. cerevisiae deletion strains, growth OD

Measured: normalized growth

C[C@@H]1O[C@@H](OC[C@H]2OC(Oc3c(-c4ccc(OCCO)c(OCCO)c4)oc4cc(OCCO)cc(O)c4c3=O)[C@H](O)[C@@H](O)[C@@H]2O)[C@H](O)[C@H](O)[C@H]1O (stereo not given in full)
inactive: locus YAL013W, strain DEP1, stronger effect = lower value 0.994 | locus YAL021C, strain ccr4, stronger effect = lower value 0.972 | locus YAL026C, strain drs2, stronger effect = lower value 0.973 | locus YAL030W, strain snc1, stronger effect = lower value 0.946 | locus YBL061C, strain skt5, stronger effect = lower value 0.974 | locus YBR009C, strain hhf1, stronger effect = lower value 0.981 | locus YBR021W, strain FUR4, stronger effect = lower value 1.02 | locus YBR023C, strain chs3, stronger effect = lower value 0.956 | locus YBR171W, strain sec66, stronger effect = lower value 0.945 | locus YBR229C, strain ROT2, stronger effect = lower value 0.961 | locus YBR231C, strain swc5, stronger effect = lower value 0.962 | locus YBR279W, strain paf1, stronger effect = lower value 0.967 | locus YCL011C, strain gbp2, stronger effect = lower value 0.952 | locus YCL016C, strain dcc1, stronger effect = lower value 0.984 | locus YCL029C, strain bik1, stronger effect = lower value 1.01 | locus YCL061C, strain MRC1, stronger effect = lower value 0.973 | locus YCL069W, strain vba3, stronger effect = lower value 0.966 | locus YCR088W, strain abp1, stronger effect = lower value 0.969 | locus YDL005C, strain med2, stronger effect = lower value 0.963 | locus YDL035C, strain GPR1, stronger effect = lower value 0.945 | locus YDL040C, strain nat1, stronger effect = lower value 0.972 | locus YDL074C, strain BRE1, stronger effect = lower value 1.01 | locus YDL101C, strain DUN1, stronger effect = lower value 0.979 | locus YDL185W, strain tfp1, stronger effect = lower value 0.973 | locus YDL192W, strain arf1, stronger effect = lower value 0.992 | locus YDR001C, strain nth1, stronger effect = lower value 0.943 | locus YDR069C, strain doa4, stronger effect = lower value 0.931 | locus YDR101C, strain arx1, stronger effect = lower value 1.04 | locus YDR137W, strain rgp1, stronger effect = lower value 0.938 | locus YDR159W, strain sac3, stronger effect = lower value 0.94 | locus YDR162C, strain NBP2, stronger effect = lower value 0.985 | locus YDR195W, strain ref2 0.892 | locus YDR297W, strain sur2, stronger effect = lower value 0.974 | locus YDR318W, strain mcm21, stronger effect = lower value 0.963 | locus YDR334W, strain swr1, stronger effect = lower value 0.916 | locus YDR335W, strain msn5, stronger effect = lower value 0.958 | locus YDR388W, stronger effect = lower value 0.994 | locus YDR392W, strain spt3, stronger effect = lower value 1.02 | locus YDR502C, strain sam2, stronger effect = lower value 0.995 | locus YEL003W, strain gim4, stronger effect = lower value 0.968 | locus YEL037C, strain rad23, stronger effect = lower value 0.955 | locus YEL061C, strain CIN8 (second series), stronger effect = lower value 0.947 | locus YEL061C, strain CIN8, stronger effect = lower value 0.997 | locus YER015W, strain faa2, stronger effect = lower value 0.984 | locus YER016W, strain bim1, stronger effect = lower value 0.96 | locus YER110C, stronger effect = lower value 0.978 | locus YER111C, strain swi4, stronger effect = lower value 0.963 | locus YER155C, strain BEM2 (second series), stronger effect = lower value 0.974 | locus YER155C, strain BEM2, stronger effect = lower value 1 | locus YER167W, strain BCK2, stronger effect = lower value 1.01 | locus YFR010W, strain ubp6, stronger effect = lower value 0.946 | locus YGL078C, strain dbp3, stronger effect = lower value 0.996 | locus YGL086W, strain mad1, stronger effect = lower value 1.03 | locus YGL167C, strain pmr1, stronger effect = lower value 0.933 | locus YGL173C, strain kem1, stronger effect = lower value 0.993 | locus YGL227W, strain vid30, stronger effect = lower value 0.938 | locus YGL240W, strain doc1, stronger effect = lower value 0.958 | locus YGL248W, strain PDE1, stronger effect = lower value 0.965 | locus YGL253W, strain hxk2, stronger effect = lower value 0.965 | locus YGR078C, strain PAC10, stronger effect = lower value 0.984 | locus YGR135W, strain pre9, stronger effect = lower value 0.97 | locus YGR252W, strain gcn5, stronger effect = lower value 0.947 | locus YHR013C, strain ard1, stronger effect = lower value 0.973 | locus YHR027C, strain rpn1, stronger effect = lower value 0.958 | locus YHR030C, strain SLT2, stronger effect = lower value 1 and 0.999 | locus YHR079C, strain IRE1 (second series), stronger effect = lower value 1 | locus YHR079C, strain IRE1, stronger effect = lower value 1.02 | locus YHR094C, strain hxt1, stronger effect = lower value 0.969 | locus YHR129C, strain ARP1, stronger effect = lower value 0.99 | locus YHR142W, strain chs7, stronger effect = lower value 0.958 | locus YHR200W, strain rpn10, stronger effect = lower value 0.983 | locus YIL066C, strain RNR3, stronger effect = lower value 0.972 | locus YIL073C, strain SPO22, stronger effect = lower value 0.969 | locus YIL125W, strain kgd1, stronger effect = lower value 0.991 | locus YIR030C, strain dcg1, stronger effect = lower value 0.993 | locus YJL092W, strain hpr5, stronger effect = lower value 0.967 | locus YJL095W, strain BCK1 (second series), stronger effect = lower value 0.967 | locus YJL095W, strain BCK1, stronger effect = lower value 0.972 and 1.01 | locus YJL115W, strain asf1, stronger effect = lower value 0.948 | locus YJL129C, strain trk1, stronger effect = lower value 0.954 | locus YJL134W, strain LCB3, stronger effect = lower value 0.99 | locus YJL154C, strain vps35, stronger effect = lower value 0.958 | locus YJL164C, strain tpk1, stronger effect = lower value 0.995 | locus YJL166W, strain qcr8, stronger effect = lower value 0.971 | locus YJL168C, strain set2, stronger effect = lower value 0.993 | locus YJL187C, strain SWE1 (second series), stronger effect = lower value 0.983 | locus YJR043C, strain POL32, stronger effect = lower value 0.972 | locus YJR066W, strain TOR1, stronger effect = lower value 0.941 | locus YJR075W, strain HOC1, stronger effect = lower value 0.983 | locus YKL009W, strain mrt4, stronger effect = lower value 0.978 | locus YKL068W, stronger effect = lower value 0.973 | locus YKL085W, strain MDH1 (second series), stronger effect = lower value 0.981 | locus YKL085W, strain MDH1, stronger effect = lower value 0.981 | locus YKL160W, strain elf1, stronger effect = lower value 0.986 | locus YKL190W, strain CNB1, stronger effect = lower value 0.992 | locus YKR001C, strain vps1, stronger effect = lower value 0.994 | locus YKR026C, strain gcn3, stronger effect = lower value 0.946 | locus YKR091W, strain srl3, stronger effect = lower value 0.974 | locus YLL001W, strain dnm1, stronger effect = lower value 0.963 | locus YLL026W, stronger effect = lower value 0.947 | locus YLL041C, strain sdh2, stronger effect = lower value 0.959 | locus YLR027C, strain aat2, stronger effect = lower value 0.964 | locus YLR039C, strain RIC1, stronger effect = lower value 1.07 | locus YLR058C, strain SHM2, stronger effect = lower value 0.978 | locus YLR102C, strain apc9, stronger effect = lower value 0.986 | locus YLR113W, strain HOG1, stronger effect = lower value 1.01 | locus YLR221C, strain rsa3, stronger effect = lower value 0.986 | locus YLR258W, strain gsy2, stronger effect = lower value 0.971 | locus YLR262C, strain YPT6 (second series), stronger effect = lower value 0.961 | locus YLR262C, strain YPT6, stronger effect = lower value 1.08 | locus YLR268W, strain sec22, stronger effect = lower value 1.03 | locus YLR320W, strain mms22, stronger effect = lower value 1.01 | locus YLR330W, strain CHS5, stronger effect = lower value 1 | locus YLR342W, strain FKS1 (second series), stronger effect = lower value 0.985 | locus YLR342W, strain FKS1, stronger effect = lower value 0.974 | locus YLR357W, strain rsc2, stronger effect = lower value 0.947 | locus YLR370C, strain arc18, stronger effect = lower value 0.954 | locus YLR371W, strain rom2, stronger effect = lower value 0.963 | locus YLR384C, strain iki3, stronger effect = lower value 0.962 | locus YLR418C, strain cdc73, stronger effect = lower value 0.959 | locus YML016C, strain PPZ1, stronger effect = lower value 0.996 | locus YML032C, strain rad52, stronger effect = lower value 0.952 | locus YML120C, strain ndi1, stronger effect = lower value 0.963 | locus YML124C, strain tub3, stronger effect = lower value 1.01 | locus YMR058W, strain fet3, stronger effect = lower value 0.959 | locus YMR078C, strain ctf18, stronger effect = lower value 0.988 | locus YMR125W, strain sto1, stronger effect = lower value 0.948 | locus YMR129W, stronger effect = lower value 0.972 | locus YMR205C, strain PFK2, stronger effect = lower value 0.977 | locus YMR223W, strain ubp8, stronger effect = lower value 0.985 | locus YMR231W, strain pep5, stronger effect = lower value 0.971 | locus YMR307W, strain GAS1, stronger effect = lower value 1.01 | locus YNL067W, strain RPL9B, stronger effect = lower value 0.978 | locus YNL071W, strain lat1, stronger effect = lower value 0.971 | locus YNL128W, strain TEP1, stronger effect = lower value 0.998 | locus YNL183C, strain NPR1, stronger effect = lower value 0.936 | locus YNL209W, strain ssb2, stronger effect = lower value 0.958 | locus YNL233W, strain BNI4, stronger effect = lower value 0.993 | locus YNL248C, strain rpa49, stronger effect = lower value 0.973 | locus YNL250W, strain rad50, stronger effect = lower value 0.984 | locus YNL271C, strain bni1, stronger effect = lower value 0.993 | locus YNL298W, strain CLA4, stronger effect = lower value 0.973 | locus YNL307C, strain MCK1, stronger effect = lower value 0.988 | locus YNL322C, strain KRE1 (second series), stronger effect = lower value 0.949 | locus YNR049C, strain mso1, stronger effect = lower value 0.965 | locus YNR052C, strain pop2, stronger effect = lower value 0.99 | locus YOL012C, strain htz1 1.9 | locus YOL147C, strain pex11, stronger effect = lower value 0.991 | locus YOR001W, strain rrp6, stronger effect = lower value 0.962 | locus YOR061W, strain CKA2, stronger effect = lower value 0.954 | locus YOR069W, strain VPS5, stronger effect = lower value 0.994 | locus YOR070C, strain gyp1, stronger effect = lower value 0.977 | locus YOR080W, strain dia2, stronger effect = lower value 0.943 | locus YOR083W, strain WHI5, stronger effect = lower value 0.987 | locus YOR106W, strain vam3, stronger effect = lower value 0.943 | locus YOR136W, strain idh2, stronger effect = lower value 0.984 | locus YOR144C, strain elg1, stronger effect = lower value 0.986 | locus YOR184W, strain ser1, stronger effect = lower value 0.987 | locus YOR231W, strain MKK1, stronger effect = lower value 1.03 | locus YOR265W, strain rbl2, stronger effect = lower value 0.963 | locus YOR270C, strain vph1, stronger effect = lower value 0.94 | locus YOR290C, strain snf2, stronger effect = lower value 0.972 | locus YOR316C, strain cot1, stronger effect = lower value 0.982 | locus YPL051W, strain arl3, stronger effect = lower value 0.956 | locus YPL055C, strain LGE1, stronger effect = lower value 0.994 | locus YPL078C, strain atp4, stronger effect = lower value 0.952 | locus YPL106C, strain sse1, stronger effect = lower value 0.925 | locus YPL240C, strain hsp82, stronger effect = lower value 0.972 | locus YPL241C, strain CIN2, stronger effect = lower value 1 | locus YPL256C, strain CLN2, stronger effect = lower value 1.01 | locus YPR119W, strain clb2, stronger effect = lower value 0.996 | locus YPR141C, strain kar3, stronger effect = lower value 0.974 | locus YPR163C, strain tif3, stronger effect = lower value 0.993 | locus YPR167C, strain met16, stronger effect = lower value 0.99 | strain wtn01, stronger effect = lower value 1.02
